# Test results published in PubChem BioAssay (NCI).
# This is part of a sample that, as a whole, favours compounds with a hit. Of some 83,000 tested, about 20% had one in any assay.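 Percent growth is the endpoint: 0 to 100 indicates growth inhibition (40 means 60% inhibition), 0 means no net growth, and negative values indicate cell death.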 Values without a mark were called inactive. Activity calls are given as the source filed them. Rule for the calls: active = growth percent below 10; inactive = the rest.
# Key:
# Test in all cases: NCI-60 one-dose screen, 48 h (100 = growth as untreated, 0 = no growth, -100 = all killed)
# Conditions in all cases: 10 µM unless noted
# [1] = test system: NCI-H23 lung
# [2] = test system: NCI-H226 lung
# [3] = test system: NCI-H322M lung
# [4] = test system: HOP-62 NSCLC
# [5] = test system: NCI-H460 lung
# [6] = test system: 786-0 renal
# [7] = test system: MDA-MB-231 breast
# [8] = test system: SF-268 CNS
# [9] = test system: SF-539 CNS
# [10] = test system: U251 CNS
# [11] = test system: UACC-62 melanoma
# [12] = test system: SK-MEL-28 melanoma
# [13] = test system: SN12C renal
# [14] = test system: UO-31 renal
# [15] = test system: OVCAR-8 ovarian
# [16] = test system: OVCAR-3 ovarian
# [17] = test system: MDA-MB-435 melanoma
# [18] = test system: SW-620 colon
# [19] = test system: MCF7 breast
# [20] = test system: KM12 colon
SMILES,growth [1],growth [2],growth [3],growth [4],growth [5],growth [6],growth [7],growth [8],growth [9],growth [10],growth [11],growth [12],growth [13],growth [14],growth [15],growth [16],growth [17],growth [18],growth [19],growth [20]
C=C=[CH][Sn]([c]1ccccc1)([c]1ccccc1)[c]1ccccc1,-43.3% (active),-40.4% (active),-15.6% (active),-63.6% (active),-78.8% (active),-81.2% (active),-53.3% (active),-69% (active),-29.9% (active),-75.6% (active),-62.3% (active),-56.8% (active),-73.5% (active),-84.3% (active),-30% (active),-94% (active),-59.5% (active),-74.8% (active),-52.5% (active),-84.8% (active)
O=C1NC(=O)C(CN2C(=O)C3(c4ccccc42)[C@H](Cl)C(=O)N3c2ccccc2)C(=O)N1 (stereo not given in full),69.1%,76.4%,90.6%,66.3%,94.8%,94%,51.4%,84.7%,74.1%,72.6%,–,76.8%,97.4%,69.2%,92.3%,54.7%,104%,72.5%,18.4%,86.3%
CN1C(=O)NC(=O)C(N=Nc2ccc(Cl)cc2)C1=O (stereo not given),95.3%,105%,102%,123%,102%,78.4%,85.7%,93.5%,101%,108%,49.9%,122%,103%,104%,104%,105%,95.7%,106%,93%,82.6%
C=CCc1ccc(OC(=O)Cc2ccccc2)c(OC)c1,93.8%,95%,98.3%,93.2%,105%,99.2%,106%,107%,97.8%,99.3%,114%,106%,99.5%,77.1%,109%,110%,107%,106%,96%,110%
O=C(C(=O)N1CCCC1)c1cn(CCCCCn2cc(C(=O)C(=O)N3CCCC3)c3ccccc32)c2ccccc12,91.1%,89%,93.9%,102%,91.3%,105%,77.2%,91.4%,94.8%,88%,65.3%,106%,82.3%,61.6%,90.8%,88.4%,87.6%,91.9%,86.6%,86.3%
Nc1cccc(CC(=O)Nc2ccc(S(=O)(=O)F)cc2)c1,99.7%,93.9%,104%,90.3%,102%,96.9%,94.4%,107%,97.4%,102%,90.5%,87.5%,100%,86.2%,91.2%,102%,89.8%,84.3%,86.7%,92.2%
CO[C@@H]1[C@H](OC(=O)NC(=O)CCl)CC[C@]2(CO2)[C@H]1[C@@]1(C)O[C@@H]1CC=C(C)C,64.1%,72.7%,59.8%,64.4%,23.5%,70.4%,79.9%,71.5%,87.6%,5.86% (active),63.5%,–,72.3%,52.6%,–,71.8%,62.6%,49.4%,26.9%,36.3%
Cc1ccc(N)cc1[As]=[As]c1cc(N)ccc1C (stereo not given),-56.4% (active),-93.2% (active),50.3%,14.9%,60.4%,-89.3% (active),-92.6% (active),-83.6% (active),-94.5% (active),-98.7% (active),-90.4% (active),-94.2% (active),-86.5% (active),-99.7% (active),-95.3% (active),-92.6% (active),-89% (active),-57% (active),-74.9% (active),65.7%
COc1ccc(C2SCC(=O)Nc3c2c(C)nn3-c2nc3ccc(C)cc3s2)cc1O (stereo not given),55.3%,67.6%,56.3%,38.3%,15.7%,58.4%,36%,44.8%,31%,31.3%,40.2%,51.1%,49.6%,28.4%,50.7%,5.66% (active),-25.5% (active),28.1%,15.4%,16.2%
CC[C@H](C)[C@H](NC(=O)Nc1ccccc1)C(=O)N(C)[C@H](C[C@@H](OC(C)=O)c1nc(C(=O)N[C@@H](Cc2ccccc2)C[C@H](C)C(=O)OC)cs1)C(C)C,23.6%,24.5%,48.4%,20.3%,1.7% (active),18.1%,-4.27% (active),18.8%,-26.3% (active),7.23% (active),15.1%,52.1%,46.6%,26.7%,14.6%,-40.4% (active),-36.7% (active),17%,12.4%,4.31% (active)
CCC[CH2][Sn]([CH2]CCC)([CH2]CCC)[O]C(=O)CC,-87.1% (active),-58.9% (active),-95.2% (active),-88.9% (active),-84.1% (active),-94.5% (active),-79.4% (active),-97.3% (active),-85.1% (active),-84.6% (active),-90% (active),-98.3% (active),-80.6% (active),-90.4% (active),-70.4% (active),-99.1% (active),-89.3% (active),-84.8% (active),-82.1% (active),-93.2% (active)
O=[As]c1ccc(C(=O)c2ccc(Oc3ccccc3)cc2)cc1 (stereo not given),-77.5% (active),-85.5% (active),-79.1% (active),-98.3% (active),-31.9% (active),-99.6% (active),-98.4% (active),-89.2% (active),-98.4% (active),-100% (active),-98.1% (active),-96.3% (active),-98.4% (active),-84.6% (active),-97.3% (active),-93.9% (active),-52% (active),-82.6% (active),-48.6% (active),-87.2% (active)
COC(C)(C)CCC[C@H](C)C/C=C/C(C)=C/C(=O)OC(C)C,78.7%,103%,108%,107%,109%,85.8%,102%,103%,118%,95.9%,96.6%,101%,92.5%,84.9%,98.2%,111%,97.4%,105%,–,107%
O=CC(Br)C(Br)c1ccccc1 (stereo not given),104%,97.7%,103%,107%,102%,106%,96.5%,95.7%,94%,102%,87.4%,93.7%,86.7%,74.1%,85.6%,33.3%,99.3%,19.5%,44.1%,96.1%
Cc1cc(C)nc(C)c1.[Cl][Hg][Cl],98.9%,120%,91.5%,102%,101%,104%,118%,102%,103%,91.6%,95%,94%,104%,95.5%,100%,108%,83.9%,105%,82.7%,96.2%
CC1(C)N=C(N)N=C(N)N1c1cccc(C(=O)Nc2cccc(S(=O)(=O)F)c2)c1,107%,99%,100%,105%,97.3%,99.5%,113%,112%,–,99.8%,99%,103%,101%,78.5%,100%,112%,98.4%,93.5%,95.5%,102%
